Data on seven compounds can be found in PubChem BioAssay (NCATS).

Experiment [1] in a line: qHTS profiling of the MIPE4 collection as inhibitors of Plasmodium falciparum (3D7) proliferation (AID 743344; call rule not given here;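 further: scaled between DMSO vehicle wells and 0.29 µM artemisinin as full inhibition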). To be noted: P. falciparum 3D7 in erythrocytes, SYBR Green DNA fluorescence, 72 h; at 28.5 µM. In outline: (§1)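 Erythrocytes infected with P. falciparum (0.3% parasitemia, 2.5% hematocrit) incubated with compounds 72 h at 37 C, 5% CO2. Lysis with saponin/Triton buffer containing SYBR Green I, overnight at room temperature in the dark; DNA fluorescence (485/535 nm) normalised to 0.29 uM artemisinin and DMSO.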

A short description of experiment [2]: qHTS profiling of the MIPE4 collection as inhibitors of Plasmodium falciparum (DD2) proliferation (AID 743345; call rule not given here). To be noted: P. falciparum Dd2 in erythrocytes, SYBR Green DNA, 72 h; at 28.5 µM. In outline: as §1
Experiment [3] can be described thus: qHTS profiling of the MIPE4 collection as inhibitors of Plasmodium falciparum (DD2) proliferation (Rep 2) (AID 743346; call rule not given here). Conditions: P. falciparum Dd2 in erythrocytes, SYBR Green DNA, 72 h; at 28.5 µM. Put shortly:
as §1

The nature of experiment [4]: qHTS profiling of the MIPE4 collection as inhibitors of Plasmodium falciparum (HB3) proliferation (AID 743347; call rule not given here;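 further: plate controls were DMSO vehicle wells for no effect and artemisinin wells for full effect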). Conditions: P. falciparum HB3 in erythrocytes, SYBR Green DNA, 72 h; at 28.5 µM. Put shortly:
as §1

The target in experiment [5] is Calcium and integrin-binding protein 1 (Homo sapiens) (UniProt Q99828). Put plainly: Primary qHTS for Identification of Calcium Integrin Binding Protein 1 (CIB1) Competitor (AID 1508620).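 Further: GST tagged CIB1 binding a fluorescein labelled alphaIIb integrin peptide tracer; top concentration of the series differs between compounds; on the % scale 0 is the no-effect control and ±100 the full control effect.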 In outline:
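CIB1-GST (1 uM final) and compound incubated 15 min at room temperature before adding FITC-alphaIIb peptide tracer (100 nM final). Competition for binding read by fluorescence polarization (ex 480, em 540) after another 15 min at room temperature.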

Experiment [6] deals with Ubiquitin carboxyl-terminal hydrolase 2 (Homo sapiens) (UniProt O75604). Kind of experiment: qHTS for Inhibitors of Ubiquitin-specific Protease USP2a Using CHOP2 as the Reporter: K484 Substrate (AID 652173).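 Further: cleavage of internally quenched K48 di-ubiquitin substrate measured as rising fluorescence over time; potency means the concentration at half of the fitted maximal effect; nearly all actives have a fitted effect of over 70% in size.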 Put shortly:
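USP2 (dispensed at 5 nM) was pinned with compounds, then DiUb K48 internally quenched fluorescent substrate (dispensed at 100 nM) was added. The buffer was 20 mM Tris pH 8, 2 mM beta-mercaptoethanol and 0.05% CHAPS. Cleavage was read kinetically as rising fluorescence, Ex 525/Em 598.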

Experiment [7] is described as follows: Counterscreen qHTS for small molecule stabilizers of the endoplasmic reticulum resident proteome: GLuc-NoTag assay (AID 1508627). Further: potency means the concentration at half of the fitted maximal effect.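 On activity change, negative = inhibition: SH-SY5Y cells given compound then 100 nM thapsigargin to empty ER calcium; 0% = thapsigargin alone and -100% = DMSO vehicle control.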 In outline: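 Luminescence of Gaussia luciferase secreted into the medium (coelenterazine, 0.07x final, unlysed cells) was the read-out. Human SH-SY5Y neuroblastoma cells constitutively secreting untagged GLuc received compound for 19 h, then 100 nM thapsigargin for 4 h.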

Experiment [8] can be described thus: Confirmatory qHTS for small molecule stabilizers of the endoplasmic reticulum resident proteome: Secreted ER Calcium Modulated Protein (SERCaMP) assay (AID 1508628). Further: nearly all actives have a fitted effect of over 40% in size. Further: potency means the concentration at half of the fitted maximal effect. Put shortly: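 We seeded SH-SY5Y-GLuc-SERCaMP cells, added compounds (three concentrations in the primary run, eleven up to 76.6 uM in confirmation), incubated 16 h, depleted ER calcium with thapsigargin, and read luciferase 4 h later.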

A short description of experiment [9]: Cell Viability qHTS for small molecule stabilizers of the endoplasmic reticulum resident proteome (AID 1508629).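 Further: human SH-SY5Y neuroblastoma cells carrying the GLuc-SERCaMP reporter; compound exposure about 46 h in total before the viability read; on the % scale 0 is the no-effect control and ±100 the full control effect.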 To be noted: cell viability counter-screen, 100 nM thapsigargin for final 4 h.
Experiment [10] can be described thus: AP1 Signaling Pathway (AID 357; active means well fitted curve in either direction with a large enough effect, not every such curve was filed as active;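 further: ME-180 reporter cells stimulated with EGF at its EC50 level; on the % scale 0 is the no-effect control and ±100 the full control effect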). To be noted: ME-180 AP-1-bla reporter, EGF-induced, beta-lactamase ratio, 5 h; at 7.69 µM (top of the series) unless noted. Put shortly: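 In this screen, ME-180 cells in Opti-MEM with 0.5% dialyzed FBS received EC50 EGF and compound titrations for 5 h. AP-1 reporter beta-lactamase was detected via CCF4 ratio, giving AC50 for positive and negative modulators.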

Experiment [11] concerns the target Cytochrome P450 1A2 (Homo sapiens) (UniProt P05177). Kind of experiment: p450-cyp1a2 (AID 410; calls by dose curve; further: potency means the concentration at half of the fitted maximal effect). In outline: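 Human CYP1A2 (20nM) demethylated Luciferin-ME at its Km (100uM) in 100mM KPO4. After 10 min compound preincubation, NADPH regeneration ran the reaction 60 min at room temperature. Luciferin was read by luminescence, normalized to 57 uM furafylline.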
Experiment [12] can be described thus: NFAT Signaling Pathway (AID 444; active means well fitted curve in either direction with a large enough effect, not every such curve was filed as active;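 further: carbachol stimulus at about its EC50 of 1 µM final; on the % scale 0 is the no-effect control and ±100 the full control effect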). To be noted: Jurkat NFAT-bla M1, carbachol, beta-lactamase ratio, 5 h; at 7.69 µM (top of the series) unless noted. Put shortly: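 Read-out: CCF4 FRET ratio (460 nm/530 nm) after 1 h RT dye loading, used for %activity and AC50 from titration series. Cells: Jurkat NFAT-β-lactamase/M1 line, treated with compound plus 1 uM carbachol for 5 h, 37 °C.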

Experiment [13] is described as follows: Stat Signaling Pathway (AID 446; active means well fitted curve in either direction with a large enough effect, not every such curve was filed as active). To be noted: ME-180 (cervical carcinoma) SIE beta-lactamase reporter, IL-6 stimulated, 5 h; at 7.69 µM (top of the series) unless noted. Put shortly:
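ME-180 cells carrying a SIE-driven beta-lactamase reporter are stimulated with 40 pM IL-6 for 5 h at 37C in the presence of compound. The 460/530 nm FRET substrate ratio is read after 2.5 h at RT. Data are normalised to 300 pM IL-6 and to 125 nM JAK inhibitor controls.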

Experiment [14] concerns the target Glucocorticoid receptor (Homo sapiens) (UniProt P04150). Put plainly: GR-GFP Redistribution (AID 450;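 active means compounds whose dose series gives a full or clear partial fitted curve of increased nuclear translocation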; further: potency means the concentration at half of the fitted maximal effect). Conditions: U2OS GR-GFP nuclear translocation, laser cytometry, 2 h.
Experiment [15] has the same target. Put plainly: GR-EFC Redistribution (AID 451; calls by dose curve; further: potency means the concentration at half of the fitted maximal effect). To be noted: CHO-K1 GR-EFC translocation, beta-gal luminescence, 2 h. In outline:
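Translocation of GR-ED fusion to nuclear EA restores b-gal, read by luminescence after 1 h room-temperature detection. Engineered CHO-K1 biosensor cells, 1,000/well, exposed 2 h at 37 C to titrations up to 46 uM final.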

For experiment [16], the target named is Mitogen-activated protein kinase 10 (Mus musculus) (UniProt Q61831). Put plainly: JNK3 AlphaScreen Assay (AID 530; active means well fitted curve in either direction with a large enough effect, not every such curve was filed as active). Put shortly: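 Room-temperature AlphaScreen kinase assay; pre-activated HepG2 lysate as JNK3 source, biotin-GST-cJun(1-79) substrate, 10 uM ATP, compound 15 min preincubation.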
For experiment [17], the target named is 3',5'-cyclic-AMP phosphodiesterase 4B (Homo sapiens) (UniProt Q07343). Put plainly: qHTS Assay for Inhibitors of PDE-IV (AID 607; active means well fitted activation curve with a large enough effect in the main read-out, with a control signal flat, not every such curve was filed as active; further: % of control where 0% means no effect). In outline: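 HEK293 ACTOne cells with CNG channel (1000/well), endogenous PDE4; membrane potential dye, compounds up to 22.9 uM final. Fluorescence Ex 535/Em 590; RO 20-1724 (100 uM final) as reference.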
The nature of experiment [18]: qHTS Assay for Lipid Storage Modulators (AID 1519; calls by dose curve). To be noted: Drosophila S3 cells, BODIPY lipid droplet/cell ratio, laser cytometry, cells loaded with oleic acid; for activity change, negative = inhibition: at 57.5 µM (top of the series). In outline:
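Cells seeded at 5,000 per well were treated with compounds over a concentration series and loaded with oleic acid (400 uM, as added). Lipid droplet fluorescence (488 nm excitation, 500-530 nm channel) was read by laser-scanning cytometry and normalized to 20 uM Triacsin C.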

For experiment [19], the target named is Dual specificity protein kinase CLK4 (Homo sapiens) (UniProt Q9HAZ1). Put plainly: qHTS Assay for Inhibitors of CDC-like Kinase 4 (ADP-Glo Assay) (AID 1771). Further: nearly all actives have a fitted effect of over 70% in size. Further: potency means the concentration at half of the fitted maximal effect. Put shortly:
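Clk4 (25 nM) was incubated 1 hr at room temperature with 100 uM RS repeat peptide and 1 uM ATP in buffer with 2 mM MgCl2, 0.5 mM EGTA, 2.5 mM DTT. ADP formed was quantified by ADP-Glo luminescence.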

Experiment [20] has the same target. Kind of experiment: qHTS Assay for Inhibitors of CDC-like Kinase 4 (ADP-FP Assay) (AID 1795). Further: nearly all actives have a fitted effect of over 60% in size. Further: potency means the concentration at half of the fitted maximal effect. Put shortly:
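Kinase activity was followed as ADP output, converted from fluorescence polarization with a calibration curve. Reactions ran one hour at low ATP (1 uM) with RS peptide substrate.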

The target of experiment [21] is Ubiquitin carboxyl-terminal hydrolase 1 (Homo sapiens) (UniProt O94782). Put plainly: Inhibitors of USP1/UAF1: Pilot qHTS (AID 504865).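 Further: rhodamine fluorescence freed from ubiquitin-rhodamine substrate followed over time; top concentration of the series differs between compounds; on the % scale 0 is the no-effect control and ±100 the full control effect; nearly all actives have a fitted effect of over 35% in size.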 In outline: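 Enzyme-free wells gave the negative control, while test wells held 1nM USP1/UAF1 preincubated with compound for 15 min at room temperature. Ub-Rho at 150nM final started the reaction, and fluorescence at 480/540 nm was recorded kinetically.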

The target in experiment [22] is Lysosomal acid glucosylceramidase (Homo sapiens) (UniProt P04062). Put plainly: Glucocerebrosidase-p2 (AID 348; in the data active means potency below about 10 µM; further: potency means the concentration at half of the fitted maximal effect). Conditions: purified GBA, blue fluorogenic substrate, 40 min. In outline: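 Compounds titrated from 0.6 nM upwards against 0.2 nM enzyme in pH 5.9 citric acid/KH2PO4, taurocholate, tween-20; blue fluorogenic substrate 80 uM, 40 min room temperature, stopped and read Ex 365/Em 440 for AC50.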

Experiment [23] deals with Cytochrome P450 3A4 (Homo sapiens) (UniProt P08684). Put plainly: qHTS Assay for Activators of Cytochrome P450 3A4 (AID 885). Further: nearly all actives have a fitted effect of over 65% in size. In outline:
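Human CYP3A4 (20 nM) with Luciferin-PPXE at 25 uM (its KM) in 200 mM KPO4; 10 min compound preincubation, then NADPH regeneration and 60 min reaction at RT. Luciferin read by luminescence; normalized to 57 uM ketoconazole full inhibition.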

The target in experiment [24] is Dual specificity protein kinase CLK4 (Homo sapiens) (UniProt Q9HAZ1). Put plainly: qHTS Assay for Inhibitors of CDC-like Kinase 4 (Kinase-Glo Assay) (AID 1770). Further: potency means the concentration at half of the fitted maximal effect; nearly all actives have a fitted effect of over 65% in size. Put shortly: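 Clk4 25 nM, RS peptide 100 uM, ATP 1 uM, pH 7.5 Tris, 10 mM MgCl2, 2.5 mM DTT; 4.5 h RT; ATP depletion read by Kinase-Glo luminescence.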
The mark [25] stands for this setting: measured here: cell count channel max response.
The mark [26] stands for this setting: measured here: lipid channel max response.

Inconclusive results are not listed. The source made the active and inactive calls. Unless noted, the call rests on the fitted dose curve; in most records, active means well fitted curve in the direction sought with a large enough effect; inconclusive means small, poorly fitted or top-dose-only effect, or another doubt; inactive means no such curve, though single readings can be large; an effect the other way counts as inactive or inconclusive.

Sequence of 3',5'-cyclic-AMP phosphodiesterase 4B (Homo sapiens) (Q07343 whole entry, looked up): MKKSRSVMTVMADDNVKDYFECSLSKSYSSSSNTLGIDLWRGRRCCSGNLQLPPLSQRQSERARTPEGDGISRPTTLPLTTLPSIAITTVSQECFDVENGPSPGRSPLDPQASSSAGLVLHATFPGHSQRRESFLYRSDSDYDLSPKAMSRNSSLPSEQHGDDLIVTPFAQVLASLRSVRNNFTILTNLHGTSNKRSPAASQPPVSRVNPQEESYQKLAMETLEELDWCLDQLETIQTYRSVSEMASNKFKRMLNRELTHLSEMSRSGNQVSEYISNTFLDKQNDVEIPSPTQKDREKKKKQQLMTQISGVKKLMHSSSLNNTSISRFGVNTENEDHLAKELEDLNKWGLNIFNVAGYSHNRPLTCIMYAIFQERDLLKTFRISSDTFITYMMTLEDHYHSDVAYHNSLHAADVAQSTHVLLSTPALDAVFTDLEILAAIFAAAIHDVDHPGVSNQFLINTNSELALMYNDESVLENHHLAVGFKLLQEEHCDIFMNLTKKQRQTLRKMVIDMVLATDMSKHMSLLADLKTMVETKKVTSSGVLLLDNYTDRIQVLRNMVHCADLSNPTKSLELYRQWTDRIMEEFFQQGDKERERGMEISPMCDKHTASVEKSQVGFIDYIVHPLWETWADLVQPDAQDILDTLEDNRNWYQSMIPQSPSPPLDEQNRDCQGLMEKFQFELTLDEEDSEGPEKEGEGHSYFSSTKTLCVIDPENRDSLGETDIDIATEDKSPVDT
Sequence of Calcium and integrin-binding protein 1 (Homo sapiens) (Q99828 whole entry, looked up): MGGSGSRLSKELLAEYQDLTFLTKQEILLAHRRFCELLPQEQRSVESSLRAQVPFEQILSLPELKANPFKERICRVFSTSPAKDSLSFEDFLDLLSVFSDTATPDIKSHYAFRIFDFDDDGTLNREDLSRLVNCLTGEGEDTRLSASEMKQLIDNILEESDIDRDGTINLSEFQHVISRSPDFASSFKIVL
Sequence of Dual specificity protein kinase CLK4 (Homo sapiens) (Q9HAZ1 whole entry, looked up): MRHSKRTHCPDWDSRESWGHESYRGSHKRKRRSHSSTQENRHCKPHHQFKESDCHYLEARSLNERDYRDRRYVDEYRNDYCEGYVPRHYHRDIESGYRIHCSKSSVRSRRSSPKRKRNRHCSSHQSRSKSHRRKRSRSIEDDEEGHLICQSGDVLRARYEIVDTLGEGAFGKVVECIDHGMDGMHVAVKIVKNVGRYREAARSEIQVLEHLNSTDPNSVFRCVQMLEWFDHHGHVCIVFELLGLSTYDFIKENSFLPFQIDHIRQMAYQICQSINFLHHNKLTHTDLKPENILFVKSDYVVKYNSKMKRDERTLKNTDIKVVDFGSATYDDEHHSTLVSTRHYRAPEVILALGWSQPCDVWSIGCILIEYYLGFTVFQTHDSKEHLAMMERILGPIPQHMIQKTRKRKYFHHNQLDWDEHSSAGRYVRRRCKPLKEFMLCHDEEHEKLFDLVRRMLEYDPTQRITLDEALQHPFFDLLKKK
Sequence of Ubiquitin carboxyl-terminal hydrolase 1 (Homo sapiens) (O94782 whole entry, looked up): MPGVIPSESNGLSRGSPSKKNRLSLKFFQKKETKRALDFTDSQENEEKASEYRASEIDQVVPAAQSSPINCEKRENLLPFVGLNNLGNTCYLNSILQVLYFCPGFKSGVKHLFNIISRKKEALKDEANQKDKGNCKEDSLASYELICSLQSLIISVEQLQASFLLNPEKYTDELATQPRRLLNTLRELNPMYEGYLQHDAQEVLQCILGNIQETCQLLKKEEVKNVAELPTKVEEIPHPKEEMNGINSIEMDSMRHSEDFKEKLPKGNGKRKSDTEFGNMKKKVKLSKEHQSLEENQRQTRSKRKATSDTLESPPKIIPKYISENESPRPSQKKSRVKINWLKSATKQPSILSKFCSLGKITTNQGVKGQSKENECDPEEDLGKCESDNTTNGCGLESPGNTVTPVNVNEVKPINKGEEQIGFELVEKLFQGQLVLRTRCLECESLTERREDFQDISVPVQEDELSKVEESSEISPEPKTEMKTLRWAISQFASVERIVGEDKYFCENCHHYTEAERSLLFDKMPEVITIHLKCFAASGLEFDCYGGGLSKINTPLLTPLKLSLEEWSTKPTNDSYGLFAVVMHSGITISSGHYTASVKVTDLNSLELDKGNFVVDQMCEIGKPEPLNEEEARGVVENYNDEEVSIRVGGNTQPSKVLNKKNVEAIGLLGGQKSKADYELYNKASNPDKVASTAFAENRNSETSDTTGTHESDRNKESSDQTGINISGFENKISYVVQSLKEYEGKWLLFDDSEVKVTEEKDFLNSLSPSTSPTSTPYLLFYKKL
Sequence of Cytochrome P450 1A2 (Homo sapiens) (P05177 whole entry, looked up): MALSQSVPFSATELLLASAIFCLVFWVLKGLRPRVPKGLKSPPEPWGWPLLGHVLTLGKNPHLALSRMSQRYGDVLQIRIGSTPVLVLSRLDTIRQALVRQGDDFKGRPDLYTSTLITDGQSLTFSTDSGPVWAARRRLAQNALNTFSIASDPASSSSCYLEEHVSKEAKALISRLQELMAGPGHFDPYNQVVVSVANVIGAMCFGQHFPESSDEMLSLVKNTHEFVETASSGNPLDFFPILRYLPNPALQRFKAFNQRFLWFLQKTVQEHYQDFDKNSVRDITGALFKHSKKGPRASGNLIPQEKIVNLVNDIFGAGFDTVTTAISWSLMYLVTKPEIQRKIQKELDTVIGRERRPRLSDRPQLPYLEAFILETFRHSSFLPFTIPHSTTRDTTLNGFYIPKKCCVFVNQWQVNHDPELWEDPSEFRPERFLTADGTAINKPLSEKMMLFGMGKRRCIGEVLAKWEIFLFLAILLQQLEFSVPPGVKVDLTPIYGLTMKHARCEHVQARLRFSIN
Sequence of Glucocorticoid receptor (Homo sapiens) (P04150 whole entry, looked up): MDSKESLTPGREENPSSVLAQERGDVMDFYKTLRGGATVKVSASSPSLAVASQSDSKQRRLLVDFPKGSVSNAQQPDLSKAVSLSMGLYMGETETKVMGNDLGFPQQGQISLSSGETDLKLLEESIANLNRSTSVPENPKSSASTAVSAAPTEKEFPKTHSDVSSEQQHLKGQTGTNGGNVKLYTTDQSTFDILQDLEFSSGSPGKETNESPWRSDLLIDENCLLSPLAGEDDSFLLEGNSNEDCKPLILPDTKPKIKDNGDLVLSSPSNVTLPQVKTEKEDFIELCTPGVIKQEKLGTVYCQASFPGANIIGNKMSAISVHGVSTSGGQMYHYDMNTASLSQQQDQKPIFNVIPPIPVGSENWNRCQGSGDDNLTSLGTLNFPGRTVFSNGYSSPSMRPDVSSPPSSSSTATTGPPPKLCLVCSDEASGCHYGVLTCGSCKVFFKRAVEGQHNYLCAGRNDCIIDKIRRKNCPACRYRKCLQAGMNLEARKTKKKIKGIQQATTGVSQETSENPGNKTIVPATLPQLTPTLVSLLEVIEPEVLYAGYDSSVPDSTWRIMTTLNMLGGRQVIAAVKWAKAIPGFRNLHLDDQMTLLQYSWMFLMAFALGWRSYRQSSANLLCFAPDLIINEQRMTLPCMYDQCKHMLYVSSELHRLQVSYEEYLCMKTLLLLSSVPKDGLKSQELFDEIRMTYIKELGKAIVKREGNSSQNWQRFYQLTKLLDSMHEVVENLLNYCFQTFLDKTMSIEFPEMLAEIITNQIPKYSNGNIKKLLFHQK
Sequence of Lysosomal acid glucosylceramidase (Homo sapiens) (P04062 whole entry, looked up): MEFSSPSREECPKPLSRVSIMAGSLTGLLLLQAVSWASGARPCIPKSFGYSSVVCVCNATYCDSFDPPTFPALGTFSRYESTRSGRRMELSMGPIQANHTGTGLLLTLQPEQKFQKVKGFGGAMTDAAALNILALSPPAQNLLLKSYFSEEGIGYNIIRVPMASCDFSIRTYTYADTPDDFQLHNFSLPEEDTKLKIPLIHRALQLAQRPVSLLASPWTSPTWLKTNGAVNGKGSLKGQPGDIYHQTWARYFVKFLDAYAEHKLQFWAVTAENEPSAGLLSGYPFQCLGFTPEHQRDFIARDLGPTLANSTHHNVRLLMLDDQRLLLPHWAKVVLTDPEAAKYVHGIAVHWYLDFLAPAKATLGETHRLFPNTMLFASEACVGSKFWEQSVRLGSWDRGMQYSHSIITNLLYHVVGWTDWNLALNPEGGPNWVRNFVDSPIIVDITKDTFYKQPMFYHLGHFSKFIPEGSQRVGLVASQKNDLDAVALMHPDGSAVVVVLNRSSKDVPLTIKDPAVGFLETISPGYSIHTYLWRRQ
Sequence of Cytochrome P450 3A4 (Homo sapiens) (P08684 whole entry, looked up): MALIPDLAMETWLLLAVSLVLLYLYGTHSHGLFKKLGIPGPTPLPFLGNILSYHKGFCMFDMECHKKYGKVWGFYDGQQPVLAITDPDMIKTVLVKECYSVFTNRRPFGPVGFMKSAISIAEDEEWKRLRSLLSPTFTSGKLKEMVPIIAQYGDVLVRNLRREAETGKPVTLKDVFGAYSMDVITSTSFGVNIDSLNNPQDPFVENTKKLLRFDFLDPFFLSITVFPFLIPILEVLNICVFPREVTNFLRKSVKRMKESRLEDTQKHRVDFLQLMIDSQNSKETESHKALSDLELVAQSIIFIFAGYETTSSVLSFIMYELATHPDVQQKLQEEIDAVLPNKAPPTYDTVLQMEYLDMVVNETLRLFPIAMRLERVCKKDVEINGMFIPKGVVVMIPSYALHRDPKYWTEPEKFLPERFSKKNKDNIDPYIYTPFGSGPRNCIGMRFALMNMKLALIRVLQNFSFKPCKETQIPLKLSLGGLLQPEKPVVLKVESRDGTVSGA

The compound `O=C([C@H](Cc1ccc(O[S+](=O)([O-])c2cccc3cnccc23)cc1)N[S+](=O)([O-])c1cccc2cnccc12)N1CCN(Cc2ccccc2)CC1` yielded a parasite growth, % of DMSO control in [1] of 4.76%. Further, the parasite growth remaining, % of DMSO control (lower = more inhibition) in experiment [2] was 6.64%. Moreover, in [3], the parasite growth, % of control (lower = inhibition) came to 19.3%. Besides, the growth, % of control in [4] was 5.19%. In addition, the Potency result in experiment [5] is “inactive”.
With `Cc1ccc(-c2cc(C(=O)Nc3ccc(-n4cccn4)cc3)c3ccccc3n2)cc1C`, the Potency in experiment [6] was 8.63 µM (active). The Potency result in experiment [5] was “inactive”.
The matching figures for `COc1cc(NS(=O)(=O)c2ccc(C)cc2)cc(C(=O)Nc2nc(-c3ccccc3)cs2)c1`: 2.43 µM (active) and “inactive”.
As to `OC[C@H]1NC[C@H](O)[C@@H](O)[C@@H]1O`, the Potency entry in experiment [7] and in [8] was “inactive” in each case. Moreover, the max response in experiment [9] was 6.89% (inactive).
Regarding `COc1ccc(-n2c(=O)c(-c3cccc(C#N)c3)nc3cnc(N4CCNCC4)nc32)cc1`, the activity change, negative = inhibition in experiment [10] is 6.83% (inactive); in experiment [12] it was 5.29% (inactive); in experiment [18] it was 9.59% (inactive). The Potency was 15.8 µM (active) in [11], > 9.22 µM (inactive) in experiment [14], > 46 µM (inactive) in [15] and 25.1 µM (active) in experiment [8]. Also, in experiment [13], the activity, negative = inhibition was 13.3% (inactive). The compound was classed as inactive in experiment [16]. In addition, the Potency entry in experiment [17], in experiment [19], in [20], in [21] and in experiment [7] was “inactive” throughout. Also, the max response turned out to be 24% in [18] (setting [25]) and 29.5% in experiment [18] (setting [26]).
Regarding `Cc1nc2cnc(N3CCN(C)CC3)nc2n(Cc2ccc(F)cc2)c1=O`, the Potency was > 11.4 µM (inactive) in experiment [22], > 9.22 µM (inactive) in [14] and > 46 µM (inactive) in experiment [15]. In addition, the activity change, negative = inhibition in experiment [10] was 1.11% (inactive); in experiment [12], -12.3% (inactive); in [18], 3.55% (inactive). Moreover, the Potency entry in experiment [11], in experiment [17], in [23], in [19], in experiment [20] and in experiment [21] was “inactive” in each case. The Potency result in experiment [7] and in experiment [8] was “inactive” throughout. Further, in [13], the activity, negative = inhibition was -4.86% (inactive). Moreover, the outcome in [16] was inactive. Moreover, the results for the max response in experiment [18] (setting [25]) and in experiment [18] (setting [26]) were -0.123% and 1.24%, respectively.
With `COc1cccc(-c2ccc3ncnc(N4CCN(C)CC4)c3c2)c1`, the Potency in [22] was > 11.4 µM (inactive); in experiment [11], 3.98 µM (active); in experiment [14], > 46 µM (inactive); in experiment [15], > 46 µM (inactive); in experiment [24] it was 3.55 µM (active); in experiment [19], 3.98 µM (active). Moreover, the values for the Potency in experiment [20], in [7] and in experiment [8] were 2.24 µM (active), 35.5 µM (active) and 39.8 µM (active), respectively. For the same compound, the activity change, negative = inhibition in [12] is 13% (inactive); in [18], -0.228% (inactive). The activity, negative = inhibition in experiment [13] was -6.09% (inactive). Further, in [16], the compound was called inactive. The Potency entry in experiment [17], in experiment [23] and in experiment [21] was “inactive” each time. The max response in [18] (setting [25]) turned out to be 8.77%; in [18] (setting [26]) it was 10.1%.
